PubChem BioAssay (NCI)
Several values for one entry are separate records, joined by “and”; a condition that tells them apart may be missing. Identical values can stand only once. About 83,000 compounds went through this panel and 20% of them were active in at least one assay; those are over-represented in the sample as a whole.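 Method: cells in 96-well plates; compound added at one concentration; 48 h incubation; percent growth measured; values under 10 scored active.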 Some structures have more than one record in an assay (separate samples or runs), and their calls can disagree. Activity calls are given as the source filed them.

Tested on: HL-60(TB) leukemia
Assay: NCI-60 one-dose screen, 48 h (100 = growth as untreated, 0 = no growth, -100 = all killed)
Details: 10 µM unless noted

Compound	growth
CC(=O)N(N=Nc1ccccc1)c1cccc2ccccc12	116% (inactive)
CCN(CC)CCNC(=O)c1ccc(NCN2C(=O)NC(c3ccccc3)(c3ccccc3)C2=O)cc1	107% (inactive) and 105% (inactive)
O=C1N/C(=N/O)S/C1=C/c1cn(-c2ccccc2)nc1-c1ccccc1	117% (inactive)
COc1cc(CC#N)c([N+](=O)[O-])cc1OC	92.6% (inactive)
N#Cc1c(-c2ccccc2)cc(-c2ccccc2)n(CCCC(=O)Nc2ccccc2N)c1=O	21.5% (inactive)
O=C1Nc2c(ccc(Cl)c2Cl)/C1=C/c1ccc(F)cc1	71.4% (inactive)
CN(C)CCOC1(Cc2ccc(Cl)cc2Cl)CCC(C(C)(C)C)CC1 (centres undefined)	43.9% (inactive) and 9.21% (active)
COc1ccc(/C=C(\C#N)c2ccc([N+](=O)[O-])cc2)c2ccccc12	85.4% (inactive)
O=c1c(Br)ccc(Br)cc1Br	-58.8% (active)
CC(C)NC1CCC(Nc2ccnc3cc(Cl)ccc23)CC1 (centres undefined)	57.9% (inactive)
C(#CCN1CCOCC1)CCCN1CCOCC1	93% (inactive) and 127% (inactive)
CCCC(=O)NC(c1ccc2c(c1)OCO2)c1ccc2cccnc2c1O (centres undefined)	-47.7% (active)
CN(C)C1CCN(C(=O)c2ccc(NC(=O)Nc3ccc(-c4nc(N5CCOCC5)nc(N5CCOCC5)n4)cc3)cc2)CC1	1.8% [2.5 µM] (active)
N#CCCN(NC(=O)OCc1ccccc1)C(=O)OCc1ccccc1	115% (inactive)
O=S(=O)(NCCNc1cc(-c2cn(-c3ccccc3)nc2-c2cccc(O)c2)ccn1)c1ccc(Br)cc1	11.1% (inactive)
Cc1nc(/N=C(\N)NC(=O)Nc2cccc([N+](=O)[O-])c2)sc1C	39.5% (inactive)
CCN(CC)S(=O)(=O)c1ccc(OC)c(NC(=O)c2[nH]c(C)c3c2CCCCC3=O)c1	4.18% (active)
COc1ccc(-n2c(-c3ccccc3)c(-c3ccccc3)c3c(SCC(=O)N/N=C/c4ccc(Cl)cc4)ncnc32)cc1	103% (inactive)
O=C(O)c1ccc[n+](CC(=O)N2CCN(c3cc4c(cc3F)c(=O)c(C(=O)O)cn4C3CC3)CC2)c1	97.6% (inactive)
O=C(c1ccccc1)C1C(=O)N2C(=S)N(c3ccccc3)C(=O)C2C1c1ccc(Cl)cc1 (centres undefined)	100% (inactive)

Compound	growth
Nc1ccccc1SC(CC(=O)c1ccccc1)c1cccc([N+](=O)[O-])c1 (centres undefined)	96.8% (inactive) and 88.5% (inactive)
O=C(c1nn(-c2ccc(Cl)cc2)cc1O)n1nc(C(F)(F)F)cc1-c1ccccc1	-14.8% (active)
CCN(CC)c1cc(C)c2cc(NC(=O)c3cccc(OC)c3)ccc2n1	84.7% (inactive)
CC1=NC2=CC=CC3=NC(C(Cl)(Cl)Cl)=NC(=N1)N23	25.2% (inactive)
O=C(Cc1ccccn1)C(F)(F)C(F)(F)C(F)(F)F	105% (inactive)
Cn1cc(-c2nc(-c3c[nH]c4ccncc34)cs2)c2ccccc21	-41.9% (active)
COc1ccc(C2C=C(c3ccc(OC)c(OC)c3)N=C3SC=C(C)N32)c(Br)c1 (centres undefined)	101% (inactive)
COc1cc(-c2cc(=O)oc3cc(O)ccc23)cc(OC)c1OC	86.3% (inactive)
CN(C)C1CCN(Cc2ccc(NC(=O)c3cncc(C#Cc4cnc(N)c5ncccc45)c3)cc2C(F)(F)F)CC1	73.6% (inactive)
Cc1cc(-c2ccc(NS(=O)(=O)c3ccccc3)c(C)c2)ccc1NS(=O)(=O)c1ccccc1	74.5% (inactive) and 97.3% (inactive)
O=S(=O)(O)c1ccc(Cl)c(Cl)c1	106% (inactive)
CC(=O)C(CO)C(=O)Nc1ccccc1 (centres undefined)	100% (inactive)
NCCCNc1nc2ccccc2c2c(=O)c3cccc(F)c3sc12	13.9% (inactive)
c1ccc(CNc2nc(Nc3ccc(-c4nc5ccccc5[nH]4)cc3)c3cn[nH]c3n2)cc1	-4.71% (active)
CC1(C)[C@@H](OC(=O)CCC(=O)O)CC[C@]2(C)[C@H]3C(=O)C=C4[C@@H]5C[C@@](C)(C(=O)O)CC[C@]5(C)CC[C@@]4(C)[C@]3(C)CC[C@@H]12	84.9% (inactive) and -56.3% (active)
CCCCCCN1C(=O)CN=C1Nc1ccc2cc3ccc(NC4=NCC(=O)N4CCCCCC)cc3nc2c1	50.1% (inactive)
COc1ccc(-c2nn(-c3ccc(Cl)cc3)cc2-c2nc3ccccc3[nH]2)cc1	114% (inactive)
O=C(CCCCC(=O)N/N=C\c1ccccc1O)N/N=C\c1ccccc1O	4.44% (active)
NS(=O)(=O)c1cnccc1Oc1cccc2cccnc12	89.5% (inactive)
